Assay results taken from PubChem BioAssay (NCATS).
Inconclusive results are not listed. Active and inactive are the calls of the source. Calls follow the shape of the dose curve; as a rule, active = well fitted curve in the direction sought with a large enough effect; inconclusive = small, poorly fitted or top-dose-only effect, or another doubt; inactive = no such curve, though single readings can be large; an effect the other way counts as inactive or inconclusive.

Columns and labels:
[1] = qHTS of pediatric cancer cell lines to identify multiple opportunities for drug repurposing: Primary screen for RD cells (AID 1347104); also: nearly all actives have a fitted effect of over 55% in size; also: potency is read from the fitted curve at half-maximal effect
Summary of the method: (§1)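 Cells plated at 500-1,000/well in growth medium, compounds added after 5 h. MIPE tested at 11 points (from 0.78 nM), NPC at 8 points (from 0.59 nM). CellTiter-Glo luminescence after 48 h; concentration-response curves from primary screen.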

[2] = qHTS of pediatric cancer cell lines to identify multiple opportunities for drug repurposing: Primary screen for MG 63 (6-TG R) cells (AID 1347105); also: nearly all actives have a fitted effect of over 50% in size
Summary of the method: as §1

[3] = qHTS of pediatric cancer cell lines to identify multiple opportunities for drug repurposing: Primary screen for control Hh wild type fibroblast cells (AID 1347106); also: nearly all actives have a fitted effect of over 55% in size; also: potency is read from the fitted curve at half-maximal effect
Summary of the method: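 Cells (500-1,000/well) in growth media were settled 5 h at 37 degrees C, then given compounds for 48 h. Viability was read as CellTiter-Glo luminescence. Primary runs used MIPE at 11 points (0.78 nM-46 µM) and NPC at 8 points (0.59 nM-46 µM); follow-ups used 11 points.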

[4] = qHTS of pediatric cancer cell lines to identify multiple opportunities for drug repurposing: Primary screen for Rh30 cells (AID 1347107); also: series mostly up to about 46 µM; nearly all actives have a fitted effect of over 75% in size
Summary of the method: (§2)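 Cells (500-1,000/well) rested 5 h, then received compounds for 48 h; metabolically active cells were measured by CellTiter-Glo luminescence. Final concentrations spanned up to 46 µM (MIPE, 11-point) or 0.59 nM-46 µM (NPC, 8-point) in primary screens, 11-point in follow-ups.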

[5] = qHTS of pediatric cancer cell lines to identify multiple opportunities for drug repurposing: Primary screen for Rh41 cells (AID 1347108); also: nearly all actives have a fitted effect of over 70% in size; also: potency is read from the fitted curve at half-maximal effect
Summary of the method: as §1

[6] = qHTS of pediatric cancer cell lines to identify multiple opportunities for drug repurposing: Confirmatory screen for NB1643 cells (AID 1347109); also: nearly all actives have a fitted effect of over 45% in size
Summary of the method: as §2

[7] = qHTS of pediatric cancer cell lines to identify multiple opportunities for drug repurposing: Confirmatory screen for A673 cells (AID 1347110);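 also: cells exposed to compound for 48 h before the viability read; nearly all actives have a fitted effect of over 65% in size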
Summary of the method: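 Forty-eight-hour viability assay. Follow-up compounds ran at 11-point dilutions; positive control bortezomib at 2.3 uM final, neutral control DMSO.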

[8] = qHTS of pediatric cancer cell lines to identify multiple opportunities for drug repurposing: Confirmatory screen for LAN-5 cells (AID 1347113); also: nearly all actives have a fitted effect of over 65% in size
Summary of the method: as §2

[9] = qHTS of pediatric cancer cell lines to identify multiple opportunities for drug repurposing: Confirmatory screen for DAOY cells (AID 1347114); also: potency is read from the fitted curve at half-maximal effect; nearly all actives have a fitted effect of over 65% in size
Summary of the method: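 Viability measured as metabolically active cells via CellTiter-Glo luminescence following 48 hours of compound exposure, 11-point dilutions in confirmatory testing. 500-1,000 cells/well plated 5 hours before dosing; controls were DMSO and 2.3 µM bortezomib.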

[10] = qHTS of pediatric cancer cell lines to identify multiple opportunities for drug repurposing: Confirmatory screen for NB-EBc1 cells (AID 1347115);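 also: cells exposed to compound for 48 h before the viability read; nearly all actives have a fitted effect of over 45% in size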
Summary of the method: as §2

[11] = qHTS of pediatric cancer cell lines to identify multiple opportunities for drug repurposing: Confirmatory screen for BT-37 cells (AID 1347117); also: nearly all actives have a fitted effect of over 55% in size
Summary of the method: as §2

[12] = qHTS of pediatric cancer cell lines to identify multiple opportunities for drug repurposing: Confirmatory screen for TC32 cells (AID 1347118);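 also: potency is read from the fitted curve at half-maximal effect; cells exposed to compound for 48 h before the read; nearly all actives have a fitted effect of over 65% in size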
Summary of the method: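 Measured quantity: luminescence from CellTiter-Glo, reflecting metabolically active TC32 cells following 48 h of compound. Curves came straight from multi-point titrations, with 8 or 11 points in primary and 11 in confirmatory screening.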

[13] = qHTS of pediatric cancer cell lines to identify multiple opportunities for drug repurposing: Confirmatory screen for control Hh wild type fibroblast cells (AID 1347121); also: nearly all actives have a fitted effect of over 70% in size
Summary of the method: as §2

[14] = qHTS of pediatric cancer cell lines to identify multiple opportunities for drug repurposing: Confirmatory screen for U-2 OS cells (AID 1347122)
Summary of the method: as §2

[15] = qHTS of pediatric cancer cell lines to identify multiple opportunities for drug repurposing: Confirmatory screen for Rh41 cells (AID 1347123);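 also: 48 h compound exposure; nearly all actives have a fitted effect of over 60% in size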
Summary of the method: as §2

Measured: Potency

COC(=O)C1=C(C)NC(COC(N)=O)=C(C(=O)OC(C)C)C1c1cccc(Cl)c1Cl (stereo unspecified)
inactive: [1] | [2] | [3] | [4] | [5]

C[C@H]1NCc2cc(-c3ccc4c(=O)c(C(=O)O)cn(C5CC5)c4c3OC(F)F)ccc21
inactive: [1] | [2] | [3] | [4] | [5]

CCCOc1ccc2c(c1)CC[C@@H]1[C@@H]2CC[C@]2(C)C(OC)CC[C@@H]12 (stereo partly specified)
inactive: [1] | [2] | [3] | [4] | [5]

O=C1OC2(c3ccccc31)c1cc(I)c(O)c(I)c1Oc1c2cc(I)c(O)c1I
inactive: [1] | [2] | [3] | [5]

C[C@@H](C1=C(CCN(C)C)Cc2ccccc21)c1ccccn1
inactive: [1] | [2] | [3] | [4] | [5]

Cc1nc2n(c(=O)c1CCN1CCC(C(=O)c3ccc(F)cc3)CC1)CCS2
inactive: [1] | [3] | [4] | [5]

CC(C)(c1ccc(O)cc1)c1ccc(O)cc1
inactive: [1] | [3] | [4]

N=C(N)c1ccc(OCCCOc2ccc(C(=N)N)cc2)cc1
active: [9] 18.5 µM | [12] 23.3 µM | [14] 0.465 µM
inactive: [1] | [2] | [3] | [4] | [5] | [6] | [7] | [8] | [10] | [11] | [13] | [15]

C[C@@]12CCC[C@H]1[C@@H]1CC[C@H]3C[C@@H](O)CC[C@]3(C)[C@H]1CC2
inactive: [1] | [3] | [4] | [5]

CCCC(=O)c1cc(O)c(O)cc1O
inactive: [1] | [2] | [4] | [5]

CC(C)(C)C(O)/C=C/c1ccc2c(c1)OCO2 (stereo unspecified)
inactive: [1] | [2] | [3] | [4] | [5]

CCC(=O)Oc1ccc2c(c1)CC[C@@H]1[C@@H]2CC[C@@]2(C)[C@H]1C[C@@H](OC(=O)CC)[C@@H]2OC(=O)CC
inactive: [1] | [2] | [3] | [4] | [5]

CN(C)CCCOC1(Cc2ccccc2)CCCCCC1
inactive: [1] | [2] | [4] | [5]

Cc1cccc(N(C)C(=S)Oc2ccc3c(c2)CCC3)c1
inactive: [1] | [2] | [3] | [5]

CCCCCCCCCCCCCCCCCCNC(=O)OC1CCN(C(=O)OC[C@H](COC(=O)N(Cc2cccc[n+]2CC)C(=O)c2ccccc2OC)OC)CC1
inactive: [3]
active: [1] 23.7 µM

CCC(CN)=C(c1ccccc1)c1ccccc1
inactive: [1] | [2] | [3] | [4] | [5]

CCCC(=O)OCOC(=O)C1=C(C)NC(C)=C(C(=O)OC)C1c1cccc(Cl)c1Cl (stereo unspecified)
inactive: [1] | [2] | [3] | [4] | [5]

CCOc1ccccc1OCC1CNCCO1 (stereo unspecified)
inactive: [1] | [2] | [3] | [5]

COCCOCC(OC)OC
inactive: [1] | [2] | [3] | [4] | [5]

CC(C)=CCNc1ncnc2c1ncn2[C@@H]1O[C@H](CO)[C@@H](O)[C@H]1O
active: [1] 13.3 µM | [3] 8.41 µM | [5] 6.68 µM
